Results on 21 molecules are retold here after the supplement of paper PMC7858590.

The first assay relates to human monocyte-derived macrophages (polarized). Put plainly: cell shape (eccentricity) Z-score vs DMSO control; higher = more elongated, M2-like morphology. The note with it: 5 µM; 24 h; macrophage state: M1-polarized (IFNg + TNFa), cytokines present during treatment. Here is the method: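 Primary-screen hits were rescreened on polarized hMDMs with the differentiating cytokines (IL-4 + IL-13 or IFNg + TNFa) kept in the medium during treatment with compound at 5 uM for 24 h. The eccentricity Z-score vs DMSO wells is averaged over experiments.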
`Nc1nc2ccc(OC(F)(F)F)cc2s1`: the “cell shape (Z-score)” value is -5.46.
For `CCOC(=O)N[C@@H]1CC[C@@H]2[C@@H](C1)C[C@H]1C(=O)O[C@H](C)[C@H]1[C@H]2/C=C/c1ccc(-c2cccc(F)c2)cn1`, the “cell shape (Z-score)” value came to 5.58.
The same measure, in the same setting: then `Oc1cccc(O)c1`, with -3.74; and `CCCCCCN(CCCCCC)C(=O)Cc1c(-c2ccc(F)cc2)[nH]c2ccccc12`, with -4.11; and `CC(C(=O)Nc1cccc(/N=C/c2c(O)ccc3ccccc23)c1)c1ccccc1` (stereo unspecified), with 3.72.
On the same count and under the same terms, the value for `CC1(C)C(=O)C=CC2(C)C1C=CC1(C)C2CCC2(C)C(c3ccoc3)OC(=O)C3OC312` (stereo unspecified) was -1.04.
With `COc1ccc(-c2cc(=O)c3c(O)cc(O)cc3o2)cc1O`, the “cell shape (Z-score)” value was found to be 3.77.
As for `CCCCCCOc1ccccc1C(N)=O`, the “cell shape (Z-score)” value came to 3.38.
Consider `O=C(CCCCCCC(=O)Nc1ccccc1)NO`, for which the “cell shape (Z-score)” value is -0.801.
As for `C/C=C/c1ccc2c(c1)O[C@@H](CN(C)C(=O)c1ccccc1)[C@@H](C)CN([C@@H](C)CO)S2(=O)=O`, the “cell shape (Z-score)” value is -5.32.
The same measure, in the same setting: then `Cc1cc(O)cc(=O)o1`, with 7.71; and `CC(C)(C)n1nc(-c2cccc3ccccc23)c2c(N)ncnc21`, with 6.74; and `O=C(NCCN1CCCCC1)c1ccc(I)cc1`, with 6.46.

The same assay, now with this note: 5 µM; 24 h; macrophage state: M2-polarized (IL-4 + IL-13), cytokines present during treatment.
On to `C=C(NC(=O)C(=C)NC(=O)c1csc(C2=N[C@@H]3c4csc(n4)[C@H]4NC(=O)c5csc(n5)[C@H]([C@](C)(O)[C@@H](C)O)NC(=O)[C@H]5CSC(=N5)/C(=C/C)NC(=O)[C@H]([C@@H](C)O)NC(=O)c5csc(n5)[C@]3(CC2)NC(=O)[C@H](C)NC(=O)C(=C)NC(=O)[C@H](C)NC(=O)[C@H]([C@@H](C)CC)N[C@@H]2C=Cc3c([C@H](C)O)cc(nc3[C@H]2O)C(=O)O[C@@H]4C)n1)C(N)=O` [Thiostrepton.2mM], for which the “cell shape (Z-score)” value is -5.55.
The same measure, in the same setting: then `O=C1NC(=O)/C(=C/c2ccc3nccc(-c4ccncc4)c3c2)S1`, with -2.56; and `O=C(Nc1ccc([N+](=O)[O-])cc1Cl)c1cc(Cl)ccc1O` [Niclosamide.2mM], with -6.52; and `C[C@@]12C[C@]3(O)O[C@H](O1)C1(COC(=O)c4ccccc4)[C@H]3C[C@@]12O[C@@H]1O[C@H](COC(=O)c2ccccc2)[C@@H](O)[C@H](O)[C@H]1O`, with -2.92.
Still for that read-out and setting: then `CC(=O)Oc1cc2c(c(C)c1OC(C)=O)CC=C1[C@@]2(C)CC[C@@]2(C)C3C[C@](C)(C(=O)O)CC[C@]3(C)CC[C@]12C` (stereo partly specified), with -0.297; and `COC(=O)Nc1nc2ccc(SC(C)C)cc2[nH]1`, with 0.135; and `O=C(Nc1nc2ccc(NC(=O)C34CC5CC(CC(C5)C3)C4)cc2s1)c1ccccc1`, with -6.86.
Same read-out and setting: the value for `COc1ccc(S(=O)(=O)N(C(C)=O)c2ccccc2/C=C/c2cc[n+]([O-])cc2)cc1` was -2.29.
